# Experimental data as given in PubChem BioAssay (Tox21).
# Several values for one entry are separate records, joined by “and”; a condition that tells them apart may be missing. Equal entries are not always repeated. Inconclusive results are not listed. Entries that show only a call come without a potency. The source holds several records for some structures; these can differ, active in one and inactive in another. Activity calls are given as the source filed them. The call rests on the fitted dose curve; in most records, active means well fitted curve in the direction sought with a large enough effect in the repeat runs; inconclusive means weak or mixed curves; inactive means no such curve, though single readings can be large; an effect the other way counts as inactive or inconclusive.
# Columns and labels:
# [1] = molecular target: Cytochrome P450 2C19 (Homo sapiens) (UniProt P33261); test: Cytochrome P450 Family 2 Subfamily C Member 19 (CYP2C19) small molecule antagonists: luciferase reporter qHTS assay (AID 1671197); further: nearly all actives have a fitted effect of over 65% in size; further: potency means the concentration at half of the fitted maximal effect; on activity change, negative = inhibition: series mostly up to about 120 µM
# Cytochrome P450 2C19 (Homo sapiens), sequence (P33261 whole entry, looked up): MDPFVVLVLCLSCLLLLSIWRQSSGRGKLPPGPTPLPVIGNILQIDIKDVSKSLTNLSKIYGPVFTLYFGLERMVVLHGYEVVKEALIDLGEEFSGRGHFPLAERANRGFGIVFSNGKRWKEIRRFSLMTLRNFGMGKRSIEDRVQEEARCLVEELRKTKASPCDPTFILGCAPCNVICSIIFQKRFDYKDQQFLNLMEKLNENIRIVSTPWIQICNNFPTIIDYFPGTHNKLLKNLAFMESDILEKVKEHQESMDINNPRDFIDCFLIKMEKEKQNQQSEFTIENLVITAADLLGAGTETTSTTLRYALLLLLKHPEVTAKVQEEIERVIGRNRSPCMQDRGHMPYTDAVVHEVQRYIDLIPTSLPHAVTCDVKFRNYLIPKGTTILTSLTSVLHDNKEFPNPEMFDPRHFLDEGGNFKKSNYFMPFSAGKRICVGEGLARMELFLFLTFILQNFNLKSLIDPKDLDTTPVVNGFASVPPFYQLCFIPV
# Outline: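 Inhibition of CYP2C19 was scored from loss of luminescence in a P450-Glo proluciferin substrate assay, NADPH-started and run 1 h at 37C, with ketoconazole as positive control.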
# [2] = molecular target: Cytochrome P450 2C9 (Homo sapiens) (UniProt P11712); test: Cytochrome P450 Family 2 Subfamily C Member 9 (CYP2C9) small molecule antagonists: luciferase reporter qHTS assay (AID 1671198); further: nearly all actives have a fitted effect of over 50% in size; further: potency means the concentration at half of the fitted maximal effect; on activity change, negative = inhibition: series mostly up to about 120 µM
# Cytochrome P450 2C9 (Homo sapiens), sequence (P11712 whole entry, looked up): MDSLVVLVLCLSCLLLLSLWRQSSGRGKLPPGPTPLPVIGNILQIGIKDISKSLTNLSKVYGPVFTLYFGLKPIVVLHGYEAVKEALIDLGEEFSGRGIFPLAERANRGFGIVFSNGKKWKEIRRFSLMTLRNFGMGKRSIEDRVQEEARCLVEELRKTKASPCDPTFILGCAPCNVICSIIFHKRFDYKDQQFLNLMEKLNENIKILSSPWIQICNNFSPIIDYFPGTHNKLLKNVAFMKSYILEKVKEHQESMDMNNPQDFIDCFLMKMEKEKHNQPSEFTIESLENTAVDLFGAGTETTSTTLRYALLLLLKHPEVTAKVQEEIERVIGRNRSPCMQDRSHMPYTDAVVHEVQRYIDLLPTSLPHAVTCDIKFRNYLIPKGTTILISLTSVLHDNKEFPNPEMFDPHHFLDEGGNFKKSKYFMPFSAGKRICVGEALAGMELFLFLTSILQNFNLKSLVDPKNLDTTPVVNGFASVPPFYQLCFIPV
# Outline: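 P450-Glo proluciferin substrate with CYP2C9 enzyme; 10 min RT preincubation, then NADPH regeneration 1 h at 37C; luciferin detection reagent 20 min RT, luminescence in relative luminescence units.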
# [3] = molecular target: Cytochrome P450 1A2 (Homo sapiens) (UniProt P05177); test: Cytochrome P450 Family 1 Subfamily A Member 2 (CYP1A2) small molecule antagonists: luciferase reporter qHTS assay (AID 1671199); further: nearly all actives have a fitted effect of over 50% in size; further: potency means the concentration at half of the fitted maximal effect; on activity change, negative = inhibition: series mostly up to about 120 µM
# Cytochrome P450 1A2 (Homo sapiens), sequence (P05177 whole entry, looked up): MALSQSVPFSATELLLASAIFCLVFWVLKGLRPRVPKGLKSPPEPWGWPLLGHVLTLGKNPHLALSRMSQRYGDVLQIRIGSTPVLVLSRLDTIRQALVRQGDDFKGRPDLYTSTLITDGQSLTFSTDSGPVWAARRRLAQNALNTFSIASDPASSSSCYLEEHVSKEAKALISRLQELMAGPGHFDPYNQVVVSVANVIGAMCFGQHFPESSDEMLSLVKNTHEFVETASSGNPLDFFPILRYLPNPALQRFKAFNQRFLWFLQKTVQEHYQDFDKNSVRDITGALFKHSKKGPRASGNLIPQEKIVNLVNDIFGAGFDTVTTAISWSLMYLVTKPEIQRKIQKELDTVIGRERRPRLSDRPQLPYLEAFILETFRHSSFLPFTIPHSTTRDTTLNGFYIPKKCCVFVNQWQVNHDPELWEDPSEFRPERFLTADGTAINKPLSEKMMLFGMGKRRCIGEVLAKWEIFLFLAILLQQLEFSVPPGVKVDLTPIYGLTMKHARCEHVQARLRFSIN
# Outline: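 Steps: enzyme-substrate mix dispensed; test compounds and furafylline control pinned in; 10 min room temperature; NADPH regeneration solution added, 1 h; reaction stopped with luciferin detection reagent; luminescence read after 20 min.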
# [4] = molecular target: Voltage-gated inwardly rectifying potassium channel KCNH2 (Homo sapiens) (UniProt Q12809); test: Human Ether-a-go-go-Related Gene (hERG) channel small molecule antagonists: fluorescence cell-based qHTS assay (AID 1671200);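 further: hERG-expressing U2OS cells given a thallium stimulus after FluxOR II dye loading; series mostly up to about 77 µM; nearly all actives have a fitted effect of over 50% in size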
# Voltage-gated inwardly rectifying potassium channel KCNH2 (Homo sapiens), sequence (Q12809 whole entry, looked up): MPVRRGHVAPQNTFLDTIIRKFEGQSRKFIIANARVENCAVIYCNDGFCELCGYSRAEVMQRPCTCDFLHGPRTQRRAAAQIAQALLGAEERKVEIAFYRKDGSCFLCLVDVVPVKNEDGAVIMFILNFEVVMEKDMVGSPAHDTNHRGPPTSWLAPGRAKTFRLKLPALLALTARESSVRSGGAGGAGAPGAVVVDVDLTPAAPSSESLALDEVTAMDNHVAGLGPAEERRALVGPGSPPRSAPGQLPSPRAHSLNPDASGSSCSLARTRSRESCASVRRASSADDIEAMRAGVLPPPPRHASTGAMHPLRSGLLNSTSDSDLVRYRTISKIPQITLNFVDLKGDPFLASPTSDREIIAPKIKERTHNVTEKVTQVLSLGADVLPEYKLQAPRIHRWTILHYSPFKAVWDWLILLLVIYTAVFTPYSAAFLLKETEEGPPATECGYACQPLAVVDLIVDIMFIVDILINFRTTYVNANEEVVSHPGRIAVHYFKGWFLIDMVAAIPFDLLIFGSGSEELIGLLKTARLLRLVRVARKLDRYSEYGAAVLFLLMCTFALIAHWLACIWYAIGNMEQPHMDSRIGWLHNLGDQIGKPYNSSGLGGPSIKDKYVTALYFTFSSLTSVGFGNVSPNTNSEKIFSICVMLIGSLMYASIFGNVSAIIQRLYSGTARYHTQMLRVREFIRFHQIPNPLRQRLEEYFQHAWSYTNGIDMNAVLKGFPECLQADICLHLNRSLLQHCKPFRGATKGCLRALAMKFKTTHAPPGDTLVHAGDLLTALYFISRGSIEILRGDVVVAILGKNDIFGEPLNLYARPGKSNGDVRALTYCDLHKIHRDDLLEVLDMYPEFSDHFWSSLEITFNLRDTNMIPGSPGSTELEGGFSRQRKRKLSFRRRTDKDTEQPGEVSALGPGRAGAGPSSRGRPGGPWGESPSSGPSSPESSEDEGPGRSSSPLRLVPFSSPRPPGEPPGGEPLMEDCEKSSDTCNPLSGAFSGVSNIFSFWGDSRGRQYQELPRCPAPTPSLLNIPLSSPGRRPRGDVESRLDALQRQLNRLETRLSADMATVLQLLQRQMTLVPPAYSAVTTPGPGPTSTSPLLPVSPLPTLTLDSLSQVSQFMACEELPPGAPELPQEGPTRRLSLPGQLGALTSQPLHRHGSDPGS
# Outline: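 Kinetic two-minute fluorescence traces, sampled at 1 s, were collected following thallium stimulus of U2OS cells (1000 per well) that had been cultured overnight at 37 C and loaded with FluxOR II.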
# [5] = molecular target: Cytochrome P450 3A4 (Homo sapiens) (UniProt P08684); test: Cytochrome P450 Family 3 Subfamily A Member 4 (CYP3A4) small molecule antagonists: luciferase reporter qHTS assay (AID 1671201); further: nearly all actives have a fitted effect of over 50% in size; further: potency means the concentration at half of the fitted maximal effect; on activity change, negative = inhibition: series mostly up to about 120 µM
# Cytochrome P450 3A4 (Homo sapiens), sequence (P08684 whole entry, looked up): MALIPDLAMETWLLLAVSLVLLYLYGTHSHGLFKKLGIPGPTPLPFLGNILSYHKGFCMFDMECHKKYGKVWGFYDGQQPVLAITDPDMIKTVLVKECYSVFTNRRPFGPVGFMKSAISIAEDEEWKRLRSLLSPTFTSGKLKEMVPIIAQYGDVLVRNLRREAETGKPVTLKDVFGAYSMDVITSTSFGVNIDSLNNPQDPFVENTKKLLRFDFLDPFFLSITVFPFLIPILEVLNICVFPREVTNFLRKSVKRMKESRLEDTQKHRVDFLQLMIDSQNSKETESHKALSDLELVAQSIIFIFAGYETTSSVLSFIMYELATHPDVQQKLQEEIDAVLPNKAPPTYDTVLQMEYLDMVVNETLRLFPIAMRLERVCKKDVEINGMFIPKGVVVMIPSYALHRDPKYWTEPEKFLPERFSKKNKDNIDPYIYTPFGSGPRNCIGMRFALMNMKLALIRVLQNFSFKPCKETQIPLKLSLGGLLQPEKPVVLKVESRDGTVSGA
# Outline: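 Proluciferin-to-luciferin conversion by CYP3A4, NADPH-regenerated, 1 h RT; luminescence read as RLU. Ketoconazole as control.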
SMILES,Potency [1],Potency [2],Potency [3],Potency [4],Potency [5],"activity change, negative = inhibition [1]","activity change, negative = inhibition [2]","activity change, negative = inhibition [5]"
COc1ccc(N)c(OC)c1,15.3 µM (active) and 35.6 µM (active),15.3 µM (active) and 35.6 µM (active),39.9 µM (active),inactive,3.84 µM (active) and 11.3 µM (active),–,–,–
Cc1ccc(Cl)cc1,inactive,63.3 µM (active),inactive,inactive,inactive,–,–,–
CC(=O)OCCC(C)C,79.7 µM (active),inactive,inactive,inactive,inactive,–,–,–
C[n+]1ccn(CCO)c1,inactive,inactive,inactive,inactive,inactive,–,–,–
COc1ccc2cc3[n+](cc2c1OC)CCc1cc2c(cc1-3)OCO2,20.2 µM (active) and inactive,inactive,25.4 µM (active) and 14.4 µM (active),inactive,–,–,–,–
CC(=O)OC(C)(C)C1CC=C(C)CC1 (centres undefined),35.6 µM (active),39.9 µM (active),inactive,inactive,inactive and 31.7 µM (active),–,–,–
CC/C(C)=N/O,inactive,inactive,inactive,inactive,inactive,–,–,–
CC(=O)C(C)C,inactive,inactive,inactive,inactive,inactive,–,–,–
O=C(Cl)c1ccc(C(=O)Cl)cc1,inactive,inactive,inactive and 63.3 µM (active),inactive,inactive,–,–,–
O=[N+]([O-])c1ccccc1C(F)(F)F,6.95 µM (active) and inactive,inactive,inactive,inactive,inactive,–,–,–
CCCCCCCCC(=O)O,30.7 µM (active),61.3 µM (active) and 79.6 µM (active),38.6 µM (active),inactive,inactive,–,–,–
CN1Cc2c(N)cccc2C(c2ccccc2)C1 (centres undefined),inactive,inactive,inactive,inactive,inactive,–,–,–
COC(=O)/C=C\C(=O)OC,inactive,inactive,inactive,inactive,inactive,–,–,–
CC1=CC(=O)CC(C)(C)C1,18.4 µM (active) and inactive,inactive,36.6 µM (active) and inactive,inactive,inactive,–,–,–
CC(=O)OC/C=C(\C)CCC=C(C)C,inactive and 39.9 µM (active),inactive and 39.9 µM (active),inactive,inactive,inactive and 31.7 µM (active),–,–,–
OCc1ccc(Cl)cc1Cl,inactive,inactive,39.9 µM (active),inactive,inactive,–,–,–

SMILES,Potency [1],Potency [2],Potency [3],Potency [4],Potency [5],"activity change, negative = inhibition [1]","activity change, negative = inhibition [2]","activity change, negative = inhibition [5]"
CCn1cc(C(=O)O)c(=O)c2cc3c(cc21)OCO3,51 µM (active),–,–,inactive,–,-7.51% [at 23.6 µM] (inactive),4.54% [at 23.6 µM] (inactive),-0.272% [at 23.6 µM] (inactive)
O=C(O)C1=NN(c2ccc(S(=O)(=O)O)cc2)C(=O)C1,35.6 µM (active),inactive,35.6 µM (active) and inactive,inactive,inactive,–,–,–
Nc1cccc(C(F)(F)F)c1,inactive,inactive,inactive,inactive,inactive,–,–,–
C1CCCNCC1,inactive,inactive,inactive,inactive,inactive,–,–,–
CCCCCCCCO,inactive,inactive,37.1 µM (active),inactive,inactive,–,–,–
NC(N)=S,39.1 µM (active),inactive,inactive,inactive,inactive,–,–,–
CCCCC(=O)O,inactive,inactive,inactive,inactive,inactive,–,–,–
Cc1ccccc1C=O,inactive,inactive,inactive,inactive,inactive,–,–,–
C=C(C)CC(C)(C)C,inactive,inactive,inactive,inactive,inactive,–,–,–
CC(C=O)Cc1ccc(C(C)(C)C)cc1 (centres undefined),inactive,56.4 µM (active),inactive,inactive,inactive,–,–,–
C[Si](C)(C)N[Si](C)(C)C,inactive,inactive,inactive,inactive,inactive,–,–,–
Cc1cc(C)c(O)c(C)c1,71 µM (active),35.6 µM (active) and 79.6 µM (active),35.6 µM (active) and 28.3 µM (active),inactive,inactive,–,–,–
C=CC(C)(C)C,inactive,inactive,44.8 µM (active),inactive,inactive,–,–,–
COC(=O)OC,inactive,inactive,inactive,inactive,inactive,–,–,–
COc1c2ccoc2cc2oc(=O)ccc12,5.77 µM (active) and 8.94 µM (active),2.89 µM (active) and 2.52 µM (active),364 nM (active) and 283 nM (active),inactive,6.47 µM (active) and 10 µM (active),–,–,–
